KB-V1 cytotox – KB-V1 MDR subline cytotoxicity. 400,000 tested, 3.4% active. Potency, µM (highest dose often 46.1 µM), actives largely listed as cytotoxic. KB-V1 MDR cells viability, CellTiter-Glo, 72 h; also: nearly all actives have a fitted effect of over 60% in size
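KB-V1 MDR subline cells in DMEM (phenol-red free, 10% FBS) exposed to compounds in qHTS concentration series for 72 h at 37 degrees C. Viability read by CellTiter-Glo luminescence; concentration-effect curves fitted after normalization and correction.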
HT1080-NT tox – kills 2HG-producing HT-1080-NT fibrosarcoma cells; HT-1080-NT fibrosarcoma viability, CellTiter-Glo ATP luminescence, 48 h; 360,000 tested, 1.6% active; Potency, µM (highest dose often 46.1 µM), for the others: at the highest dose activity, negative = less viability, most hits filed as cytotoxic;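 also: NT is the 2HG producing partner of a matched IDH1 knockdown line; 0% = DMSO-treated cells and -100% = media-only wells without cells; nearly all actives have a fitted effect of over 55% in size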
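Fibrosarcoma NT cells, 750 per well in 5% FBS RPMI, were exposed to compound for 48 hours. Viability: CellTiter-Glo luminescence.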
TDP1 cell CPT – growth inhibition of DT40 Tdp1-/-;hTDP1 cells with camptothecin (screen for TDP1 inhibitors). chicken DT40 Tdp1-/-;hTDP1 cells + 20 nM CPT, ATP luminescence, 48 h. Potency, µM (titrated, usually from 46.2 µM), for the others: at the top dose activity change, negative = growth inhibition, most hits filed as inhibitors. AID 686979. 420,000 tested, 12% active; also: nearly all actives have a fitted effect of over 55% in size
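Chicken DT40 Tdp1-/- cells complemented with human TDP1, 400 cells/well, exposed to compounds plus 20 nM camptothecin for at least 48 h at 37 C; viability read as ATP content by CellTiter-Glo luminescence.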
DT40 TDP1 no CPT – qHTS for Inhibitors of human tyrosyl-DNA phosphodiesterase 1 (TDP1): qHTS in cells in absence of CPT; DT40 Tdp1-/- hTDP1 cells, no CPT, ATP luminescence, 48 h; Potency, µM (highest dose often 46.2 µM), for inactives: top-dose activity change, negative = growth inhibition, most hits filed as inhibitors; 420,000 tested, 15% active; AID 686978, 2013; also: nearly all actives have a fitted effect of over 55% in size
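Growth of hTDP1-complemented DT40 Tdp1-knockout cells is measured by ATP luminescence after at least 48 hr compound exposure at 37 °C, with DMSO substituting for the 20 nM CPT used in the parallel screen.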
HT1080 IDH1KD tx – HT-1080 IDH1 knockdown cell toxicity (counter line) | AID 686971 | 360,000 tested, 2% active | HT-1080 IDH1 knockdown viability, ATP luminescence, 48 h | Potency, µM (doses to about 46.1 µM), for the others: top-dose activity, negative = toxicity, hits mostly cytotoxic;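 also: 0% = DMSO wells and -100% = cell-free medium wells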
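After a 2 h attachment period, IDH1KD HT-1080 cells took pin-transferred compound for 48 h at 37 °C; ATP-based luminescence after 10 min room-temperature reagent incubation reported viability.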
KB-3-1 cytotox – kills parental KB-3-1 adenocarcinoma cells; 400,000 tested, 1.4% active; KB-3-1 viability, CellTiter-Glo ATP luminescence, 72 h; Potency, µM (highest dose often 46.1 µM), most hits filed as cytotoxic; AID 1347075; also: nearly all actives have a fitted effect of over 60% in size
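Here the drug-naive KB-3-1 line serves as comparator for MDR sub-line selectivity; cells received compound titrations, 72 h at 37 °C, then CellTiter-Glo readout.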
* marks the source's active call; other numbers are inactive results; i = inactive; ? = inconclusive; . = no result shown; [ ] = another dose, or the depositor's remark. In the library only some 19% were active in any assay of this set; here they are far more common. Calls follow the shape of the dose curve; as a rule, active = well fitted curve in the direction sought with a large enough effect; inconclusive = small, poorly fitted or top-dose-only effect, or another doubt; inactive = no such curve, though single readings can be large; an effect the other way counts as inactive or inconclusive. Unless noted, % is scaled to controls: 0 for no effect and ±100 for the full control effect; potency is read from the fitted curve at half-maximal effect.

SMILES	KB-V1 cytotox	HT1080-NT tox	TDP1 cell CPT	DT40 TDP1 no CPT	HT1080 IDH1KD tx	KB-3-1 cytotox
O=C(CCl)N1CCN(S(=O)(=O)c2ccc3c(c2)OCCCO3)CC1	i	-9%[9.24 µM]	5.2µM*	3.7µM*	?	?
O=C(NCC1CCCCC1)c1cccc(-c2ccc(O)cc2)c1	i	?	?	21µM*	?	i
COc1ccc(-c2nc3ccccc3n3c(-c4ccccc4)c4c(=O)n(C)c(=O)n(C)c4c23)cc1OC	i	.	-22%	?	.	i
O=C1NC(=NCc2ccccc2)NC1(c1ccccc1)c1ccccc1	i	4%	16%	-3%	0%	i
O=C(Nc1ccc(S(=O)(=O)N2CCOCC2)cc1)c1ccc([N+](=O)[O-])cc1Cl	i	2%	?	?	-1%	i
Cc1cccc(N2CCN(C(=O)CN3C(=O)CSc4c3c(C)nn4-c3ccccc3)CC2)c1C	i	.	?	?	.	i
Cc1ccc(O)c(NC(=O)c2ccc3c(c2)C(=O)N(Cc2cccnc2)C3=O)c1	i	-4%	-17%	-19%	-5%	i
FC(F)(F)c1cnc2c(c1)[nH]c(=S)n2-c1ccc(Cl)cc1	i	-22%	21µM*	?	-15%	?
Cc1cccc(C)c1OCCNC(=O)C(=O)NCc1ccco1	?	1.6µM*	1.8µM*	2.3µM*	2.6µM*	1.5µM*
Cc1ccc(-c2noc(CSc3nnc(CCc4ccccc4)n3-c3ccccc3)n2)cc1	?	?	16µM*	16µM*	?	i
COc1cccc(C2CCCN2Cc2nc(CCC(C)C)no2)c1 (configuration not stated)	i	3%	?	?	7%	i
CC(C)[C@H](CO)Nc1nc(Nc2ccc(C(=O)O)c(Cl)c2)c2ncn(C(C)C)c2n1	.	.	4%	-1%	.	.
CC1(C)NC(=S)NC1=S	i	9%	1%	-22%	19%	i
Cc1ccc(S(=O)(=O)N2CCN(CC(=O)N/N=C\c3ccc(Cl)c([N+](=O)[O-])c3)CC2)cc1	i	2%	?	?	-2%	i
CCc1nc2ccc(C(=O)Nc3cccc(OC)c3)cn2c1N(C)Cc1ccc(OC)cc1	i	?	?	?	-29%	i
O=C(NC1=C(Nc2ccc(F)cc2)C(=O)c2ccccc2C1=O)c1ccc(Cl)cc1	?	-13%	21µM*	?	-21%	?
Cc1cc([N+](=O)[O-])nn1CCCC(=O)Nc1sc2c(c1C(N)=O)CCCC2	i	16%	?	18µM*	6%	i
O=C(Cn1nc(Cc2cccnc2)c2ccccc2c1=O)NCc1ccc(F)cc1	i	12%	-16%	-12%	3%	i
Cn1cc(SCC(=O)NCCc2ccccc2)c2ccccc21	i	-1%	?	?	0%	i

From PubChem BioAssay
